ELG1 genotox = inducers of genotoxicity in HEK293T ELG1-luciferase cells; HEK293T ELG1-luciferase reporter, luminescence, 16 h; AID 504466; Potency, µM (series often up to 46 µM), for the others: at the highest dose activity change, positive = activation, usual class: activators; 1.3% of 330,000 active; also: % of control where 0% means no effect; nearly all actives have a fitted effect of over 60% in size
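ELG1-luciferase HEK293T cells, 2,000/well; compound pinned in; 16 hr, 37 °C, 5% CO2; ONE-Glo, 30 min RT; luminescence on CCD imager.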
FLuc counter = inhibits or activates purified firefly luciferase, miR-21 counter-screen | P08659 | purified FLuc, Km substrates, luminescence inhibition | Potency, µM (top dose mostly 57.5 µM), for the others: at the highest dose activity change, negative = inhibition, actives largely listed as inhibitors | 6.9% of 360,000 active;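 also: plate controls were vehicle for no effect and reference inhibitor for full effect; nearly all actives have a fitted effect of over 55% in size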
Target sequence (P08659 whole entry, looked up): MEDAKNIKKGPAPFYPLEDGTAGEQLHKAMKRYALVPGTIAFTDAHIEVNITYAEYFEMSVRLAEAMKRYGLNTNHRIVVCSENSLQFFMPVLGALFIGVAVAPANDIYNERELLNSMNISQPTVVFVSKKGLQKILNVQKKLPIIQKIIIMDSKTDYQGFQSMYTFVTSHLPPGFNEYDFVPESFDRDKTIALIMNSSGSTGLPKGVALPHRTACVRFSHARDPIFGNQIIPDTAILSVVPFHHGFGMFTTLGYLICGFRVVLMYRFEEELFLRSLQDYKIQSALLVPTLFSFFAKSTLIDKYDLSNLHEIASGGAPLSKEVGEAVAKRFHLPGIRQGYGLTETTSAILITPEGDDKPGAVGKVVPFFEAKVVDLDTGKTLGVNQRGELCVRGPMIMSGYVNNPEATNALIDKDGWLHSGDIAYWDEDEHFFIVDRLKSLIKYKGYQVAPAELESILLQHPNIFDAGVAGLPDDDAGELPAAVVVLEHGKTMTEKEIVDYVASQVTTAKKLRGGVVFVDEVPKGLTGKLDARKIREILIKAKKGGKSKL
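Biochemical qHTS of compounds, final roughly 60 µM downward over six points, against 10 nM purified firefly luciferase using Km concentrations of substrates (10 uM D-luciferin, 10 uM ATP) in Tris acetate pH 7.5 buffer; luminescence output.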
SMN2 splice up = SMN2 splice variant enhancement. AID 1458. HEK293 SMN2-luciferase splicing reporter, luminescence, 30-36 h. 2.8% of 210,000 active. Potency, µM (highest dose often 46.1 µM), for the others: at the highest dose activity change, positive = activation, usual class: activators; also: % of control where 0% means no effect; nearly all actives have a fitted effect of over 55% in size
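qHTS luciferase splicing reporter: luminescence rises when SMN2 exon 7 is included in transfected HEK293 cells. Compound exposure lasted 30-36 h at 37C, with 4.5 mM final sodium butyrate as control, followed by a ONE-Glo read.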
Rab9 promoter act = activators of Rab9 promoter; AID 485297; 2.8% of 320,000 active; Huh7 Rab9 promoter-luciferase reporter, luminescence, 24 h; Potency, µM (top dose mostly 9.22 µM), without a hit: at the top dose activation, negative = inhibition, most hits filed as activators; also: % of control where 0% means no effect; nearly all actives have a fitted effect of over 60% in size
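Cell-based reporter: Huh7 stable for Rab9 promoter-driven luciferase, plated in reduced-serum medium with 10% FBS at 1500 cells/well, compound-treated 24 h at 37 °C, luminescence read after 10 min reagent.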
NPC1 promoter act = activators of NPC1 promoter; Huh7 NPC1 promoter luciferase reporter, 24 h; 2.4% of 320,000 active; AID 485313; Potency, µM (highest dose often 9.22 µM), without a hit: top-dose activation, actives largely listed as activators; also: % of control where 0% means no effect; nearly all actives have a fitted effect of over 60% in size
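Cells: Huh7 expressing luciferase under the NPC1 promoter, 1500/well. Seeded 2 h, compound added, incubated 24 h at 37 °C. Luciferase reagent, 10 min ambient, then luminescence.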
KinaseGlo FLuc = counter-screen: inhibitors of Kinase-Glo firefly luciferase; 0.28% of 200,000 active; Kinase-Glo luciferase, ATP luminescence, 8 min; Potency, µM (series often up to 38.3 µM), for inactives: at the highest dose activity change, negative = inhibition, actives largely listed as inhibitors; Q27757; also: % is scaled to controls: 0 for no effect and ±100 for the full control effect; nearly all actives have a fitted effect of over 60% in size
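Compounds were added to a substrate mix at pH 7.2 (50 mM imidazole, 10 uM ATP, within the enzyme's linear range), followed by Kinase-Glo detection reagent; luminescence was measured after 8 minutes at ambient temperature.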
Starred values were filed as active, the others as inactive; ? = inconclusive; nt = no result given; [ ] = another dose, or the depositor's remark. Most compounds without a hit are left out; they make up all but 7.5% or so of the library. Calls follow the shape of the dose curve; as a rule, active = well fitted curve in the direction sought with a large enough effect; inconclusive = small, poorly fitted or top-dose-only effect, or another doubt; inactive = no such curve, though single readings can be large; an effect the other way counts as inactive or inconclusive. Potency is read from the fitted curve at half-maximal effect.

SMILES | ELG1 genotox | FLuc counter | SMN2 splice up | Rab9 promoter act | NPC1 promoter act | KinaseGlo FLuc
Cc1ccc(CCNC(=O)c2ccc(NC3=NC4CS(=O)(=O)CC4S3)cc2)cc1 (stereo unspecified) | 1.9% | 0.4% | nt | 0.5% | -0.5% | nt
Cc1cc(NC(=O)NCc2ccccc2)c(=O)n(Cc2ccc(F)cc2)c1 | 3.0% | 1.69µM* | nt | 4.7% | -2.9% | nt
CCOc1ccc(NC(=O)Cn2cc(C(=O)c3ccc(OCC)cc3)c(=O)c3cc4c(cc32)OCCO4)cc1 | nt | -9.5% | -4.7% | nt | nt | nt
Cc1ccc(CNc2nc3ccccc3n2C)cc1 | ? | 2.39µM* | nt | 0.501µM* | 0.501µM* | nt
Cc1c(OCC(=O)NCCN2CCOCC2)ccc2c1oc(=O)c1ccccc12 | -8.3% | -7.3% | nt | 3.3% | -0.2% | nt
c1cncc(Nc2nc(-c3ccncc3)cs2)c1 | -3.4% | ? | -1.9% | 0.6% | 5.7% | -3.3%
O=C(Nc1cccc(Cl)c1Cl)c1ccc(-c2ccccc2)cc1 | ? | ? | ? | ? | 2.51µM* | -6.8%
CCCCN(C1CCS(=O)(=O)C1)S(=O)(=O)c1cc(C)ccc1C (stereo unspecified) | 0.4% | 1.3% | nt | 0.0% | -2.4% | nt
Cc1ccc(C(=O)N/N=C\C=C\c2ccccc2[N+](=O)[O-])cn1 | -0.1% | -5.8% | -6.6% | 7.3% | 2.7% | 1.1%
CCCC(=O)c1cc2c(cc1NC(=O)c1cccs1)OCCO2 | 1.8% | -6.6% | -3.0% | 14.4% | -0.8% | -3.4%
COc1ccc(-c2cccc(NS(=O)(=O)c3ccc(NC(C)=O)cc3)c2)nn1 | nt | -10.8% | nt | nt | nt | nt
COc1ccc(-c2nnc(-c3ccccc3)o2)cc1OC | ? | 8.49µM* | nt | 1.78µM* | 2.24µM* | nt
COc1ccccc1C1=NC(c2ccc(C)cc2)N=C1C (stereo unspecified) | -8.4% | 15.1µM* | ? | ? | ? | 4.3%
NNc1nc(Nc2ccccc2)nc(Nc2ccccc2)n1 | -2.4% | ? | -3.9% | -0.2% | 9.2% | -1.6%
CO/S(=N\S(=O)(=O)c1ccc(Cl)cc1)c1ccc([N+](=O)[O-])cc1 (stereo unspecified) | nt | nt | nt | -7.5%[46.1 µM] | 5.2%[46.1 µM] | nt
Cc1cc(NS(=O)(=O)c2ccc(NC(=O)/C=C/c3c(F)cccc3Cl)cc2)no1 | 5.0% | ? | nt | 0.0% | 1.2% | nt
Cc1c(Cl)cccc1NC(=O)c1cc(-c2ccc3c(c2)OCO3)on1 | nt | -0.6% | -2.7% | nt | nt | nt
O=C(CN1C(=O)COc2ccccc2C1=O)c1ccc2c(c1)OCCO2 | 5.4% | 6.75µM* | nt | -3.2% | -4.0% | nt
CC(C)NC(=O)c1cc(-c2cccs2)nc2ccccc12 | -10.8% | -10.7% | nt | 0.0% | -2.5% | nt
CC(=O)Nc1ccc(S(=O)(=O)Nc2cccc(-c3ccc(N4CCCCCC4)nn3)c2)cc1 | nt | 4.78µM* | nt | nt | nt | nt
O=C(c1ccc(F)cc1)n1nc(-c2cccnc2)nc1NCc1ccccc1 | nt | -3.2% | 13.0% | nt | nt | nt
c1ccc(COc2ccc(OCCCCN3CCCC3)cc2)cc1 | ? | 12µM* | nt | 2.51µM* | 2.24µM* | nt
c1cc2c3c(cccc3c1)NC(c1ccc3c(c1)OCO3)N2 | 1.9% | 26.9µM* | nt | -0.2% | ? | nt
CC(=O)c1sc(Nc2nc3cc4c(cc3s2)OCO4)nc1C | ? | 3.79µM* | 11.2µM* | 2µM* | 3.55µM* | 3.4%
Brc1cccc(OCCCCN2CCCCC2)c1 | -6.5% | 1.6% | 14.9% | -5.0% | 1.4% | 4.5%
O=C1CCOc2cc(OCc3ccccc3)ccc21 | 10.3µM* | 1.51µM* | 2.24µM* | 1µM* | 1µM* | ?
Cc1cc(N2CCOCC2)ccc1/C=C1\NC(=O)N(CC(=O)Nc2ccc(F)cc2)C1=O | 13.1% | ? | 18.1% | ? | ? | 2.9%
CC1Sc2ccc(C(=O)OCc3ccccc3Cl)cc2NC1=O (stereo unspecified) | ? | 2.13µM* | nt | 1µM* | 2.24µM* | nt
CCCC(=O)Nc1ccc(NC(=O)c2cccc(OC)c2)cn1 | -3.4% | -15.2% | nt | 12.7% | -3.8% | nt
COC(=O)c1cc(-c2ccccc2)on1 | 1.6% | 16.9µM* | 7.6% | 1.0% | -20.6% | -2.2%
